HP1b binding inh: blocks HP1-beta chromodomain binding to methylated histone tails; P83916; AlphaScreen HP1-beta / biotin-H3K9me3 peptide binding; Potency, µM (highest dose often 114 µM), for the others: top-dose activity change, negative = inhibition, hits mostly inhibitors; 0.56% of 390,000 active; AID 540317; also: nearly all actives have a fitted effect of over 70% in size
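Compound inhibition of the preformed complex between 50 nM HP1-beta and 50 nM biotinylated H3K9me3 peptide was read by AlphaScreen. Buffer was PBS pH 7.4 with 0.01% Tween-20. Incubations ran 30 min at room temperature, with 10 ug/mL donor/acceptor beads.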
BAZ2B inh: inhibitors of human BAZ2B bromodomain. AID 504333. AlphaScreen BAZ2B-H3K14Ac peptide displacement. 4.4% of 360,000 active. Q9UIF8. Potency, µM (series often up to 114 µM), inactives show top-dose activity change, negative = inhibition, actives largely listed as inhibitors; also: % is scaled to controls: 0 for no effect and ±100 for the full control effect; nearly all actives have a fitted effect of over 60% in size
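AlphaScreen luminescence quantifies BAZ2B engagement of H3K14Ac peptide; the protein and biotinylated peptide are both at 50 nM final, buffer PBS pH 7.4 with 0.01% Tween-20, all steps at room temperature.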
G9a inh: inhibitors of human histone lysine methyltransferase G9a | Potency, µM (series often up to 102 µM), for inactives: at the top dose activity, negative = inhibition, most hits filed as inhibitors | Q96KQ7 | G9a H3K9 monomethylation, AlphaScreen, 2 h | 8.8% of 350,000 active; also: % is scaled to controls: 0 for no effect and ±100 for the full control effect; nearly all actives have a fitted effect of over 75% in size
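Compounds were preincubated with 20 nM G9a for 15 min, after which biotinylated H3K9 peptide (500 nM) and SAM (20 uM) started a 2 h room-temperature reaction. Monomethylated product was quantified by antibody-based AlphaScreen chemiluminescence.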
JMJD2A Tudor: JMJD2A Tudor domain (human) inhibition. O75164. Potency, µM (doses to about 114 µM), for inactives: at the top dose activity change, negative = inhibition, hits mostly inhibitors. AlphaScreen JMJD2A-Tudor / H3K4me3 peptide binding. AID 504339. 4.4% of 390,000 active; also: % is scaled to controls: 0 for no effect and ±100 for the full control effect; nearly all actives have a fitted effect of over 50% in size
TDP1 block: TDP1 (human) enzyme inhibition; Q9NUW8; recombinant TDP1, AlphaScreen DNA substrate cleavage; Potency, µM (series often up to 130 µM), for the others: at the highest dose activity change, negative = inhibition, most hits filed as inhibitors; 0.28% of 350,000 active; also: % is scaled to controls: 0 for no effect and ±100 for the full control effect; nearly all actives have a fitted effect of over 40% in size
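E. coli-derived human Tdp1, 1 nM final. Cpd preinc 15 min RT; substrate 15 nM final, 5 min RT; AS bead mix 10 ug/ml final, 10 min RT. Signal loss = tyrosine-FITC cleavage. No-enzyme wells = max signal.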
Sfp PPTase inh: inhibitors of Bacillus subtilis Sfp phosphopantetheinyl transferase; Q9F4F7; Biochemical Sfp PPTase activity, qHTS; Potency, µM, for the others: largest response in the series, negative = inhibition, most hits filed as inhibitors; 3.5% of 310,000 active;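 also: the enzyme is Sfp with the accession as filed and its product quenches rhodamine fluorescence; 0% = enzyme reaction without inhibitor and -100% = no enzyme wells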
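Compounds were incubated with enzyme (final 15 nM) for 15 min at room temperature before substrate addition started the reaction. Fluorescence at 525 nm excitation, 598 nm emission was recorded immediately and after 30 minutes.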
* = called active by the depositor; ! = a repeat was not active; [ ] = another dose, or the depositor's remark. The list is not random: actives were taken first. Their share in the collection is about 12%. Calls follow the shape of the dose curve; as a rule, active = well fitted curve in the direction sought with a large enough effect; inconclusive = small, poorly fitted or top-dose-only effect, or another doubt; inactive = no such curve, though single readings can be large; an effect the other way counts as inactive or inconclusive. Potency is read from the fitted curve at half-maximal effect.

`O=C(COC(=O)Cc1ccccc1)Nc1cccnc1Cl` gave HP1b binding inh 34%, BAZ2B inh -13%, G9a inh 8%, JMJD2A Tudor 1%, TDP1 block 0% and Sfp PPTase inh 0%.
`O=C(N/N=C/c1c(O)n(CCc2ccccc2)c(=O)[nH]c1=O)c1ccccc1` gave HP1b binding inh 39%, BAZ2B inh 79µM*, JMJD2A Tudor -35%, TDP1 block 11% and Sfp PPTase inh 9%.
For c1ccc2cc3c(cc2c1)-c1cccc2cccc-3c12 the results were TDP1 block -4%.
`CS(=O)(=O)NNP(=O)(NNS(C)(=O)=O)NC(=O)c1ccc(Br)cc1` gave HP1b binding inh 44%, BAZ2B inh -14%, G9a inh 45µM*, JMJD2A Tudor -17%, TDP1 block 0% and Sfp PPTase inh 7%.
Screening CN(CCc1nnc(N)s1)[N+](=O)[O-] returned HP1b binding inh 40%, BAZ2B inh -1%, G9a inh 22µM*, JMJD2A Tudor -15%, TDP1 block -2% and Sfp PPTase inh -4%.
For CC/C(=N\NC(=O)c1ccccc1O)c1c(O)n(C2CCCCC2)c(=O)[nH]c1=O the results were HP1b binding inh 8%, BAZ2B inh -2%, G9a inh inconclusive, JMJD2A Tudor -33%, TDP1 block 6% and Sfp PPTase inh 11%.
CCCCCNc1c(C(=O)OCC)c(=O)[nH]c2ccccc12 was read as HP1b binding inh -14%, BAZ2B inh 9%, G9a inh 2%[59 µM], JMJD2A Tudor 56µM*, TDP1 block -1% and Sfp PPTase inh -14%.
For CC(C)c1ccc(-n2c(O)c(/C=N/NC(=O)c3ccccc3O)c(=O)[nH]c2=S)cc1 the results were HP1b binding inh 20%, BAZ2B inh 50µM*, JMJD2A Tudor 79µM* and Sfp PPTase inh -30%.
For CS(=O)(=O)NNP(=O)(NNS(C)(=O)=O)NC(=O)c1ccccc1 the results were HP1b binding inh 31%, BAZ2B inh -10%, G9a inh 56µM*, JMJD2A Tudor 6%, TDP1 block 5% and Sfp PPTase inh 2%.
For O=C1NC(=O)C(=Cc2cc3c(cc2[N+](=O)[O-])OCO3)C(=O)N1 the results were HP1b binding inh 0%, BAZ2B inh -29%, G9a inh 7.9µM*, JMJD2A Tudor -35%, TDP1 block -2% and Sfp PPTase inh -89%.
`N#Cc1ccc(C(=O)N2CCN(c3nc4ccc(F)cc4s3)CC2)cc1` gave HP1b binding inh 40%, BAZ2B inh 0%, G9a inh 5%[59 µM], JMJD2A Tudor 0% and TDP1 block 0%.
C=CCn1c(O)c(/C=C2/C=c3ccccc3=N2)c(=O)[nH]c1=S was read as HP1b binding inh 24%, BAZ2B inh -9%, JMJD2A Tudor -4% and Sfp PPTase inh 1%.
COc1cc2c(cc1O)-c1c(O)c(OC)cc3c1[C@H](C2)N(C)CC3 was read as TDP1 block -5%[56.1 µM] and Sfp PPTase inh inconclusive.
O=c1[nH]c(=S)n(-c2ccccc2)c(O)c1C=NCc1ccccn1 was read as HP1b binding inh 39%, BAZ2B inh -18%, G9a inh -2%, JMJD2A Tudor -30%, TDP1 block 1% and Sfp PPTase inh 6%.
`C[C@H](N)C(=O)N[C@@H](C)C(=O)N[C@@H](Cc1ccccc1)C(=O)CCl` gave G9a inh 16µM*, TDP1 block 10% and Sfp PPTase inh 17%.
`O=C(CC1NCCC[C@H]1O)Cn1cnc2cc(Br)c(Cl)cc2c1=O` (stereo partly specified) gave G9a inh -50%[12.7 µM] and Sfp PPTase inh inconclusive.
Screening FC(F)(F)c1ccc2c(c1)N(CCCN1CCN(CCCl)CC1)c1ccccc1S2 returned HP1b binding inh -16%, BAZ2B inh 40µM*, G9a inh 10µM*, JMJD2A Tudor 16µM*, TDP1 block 9% and Sfp PPTase inh 50µM*.
`COc1ccc(NC2CC(=O)N(C(C)C)C2=O)cc1` (stereo unspecified) gave HP1b binding inh 27%, BAZ2B inh -27%, G9a inh 22µM*, JMJD2A Tudor -20%, TDP1 block 1% and Sfp PPTase inh 6%.
For O=C1NC(=O)C(=Cc2ccsc2)C(=O)N1 the results were HP1b binding inh 50%, BAZ2B inh 4%, G9a inh -24%, JMJD2A Tudor 6%, TDP1 block -3% and Sfp PPTase inh inconclusive.
For CCN(CC)CCN=Cc1c(O)n(CCc2ccccc2)c(=O)[nH]c1=O the results were HP1b binding inh 21%, BAZ2B inh -1%, G9a inh inconclusive, JMJD2A Tudor -12%[11.4 µM], TDP1 block 6% and Sfp PPTase inh 12%.
For O=C(O)CBr the results were TDP1 block 12%.
For O=C1NC(=O)N(c2ccc(Br)cc2)C(=O)/C1=C/c1ccsc1 the results were HP1b binding inh 27%, BAZ2B inh 14%, G9a inh 20µM*, JMJD2A Tudor -22%, TDP1 block 0% and Sfp PPTase inh 32µM*.
For CCOc1ccc(N2C(=O)/C(=C/c3ccco3)C(=O)NC2=S)cc1 the results were HP1b binding inh 1.6µM*, BAZ2B inh 28µM*, G9a inh 16%[0.501 µM], JMJD2A Tudor 0.79µM* and Sfp PPTase inh 35µM*.
O=C1NC(=O)C(=Cc2ccc(OCC(=O)N3CCOCC3)cc2)C(=O)N1 was read as HP1b binding inh 54%, BAZ2B inh -4%, G9a inh inconclusive, JMJD2A Tudor -11%, TDP1 block -8% and Sfp PPTase inh inconclusive.
For Cc1c(O)c(O)cc2c1CC=C1[C@]3(C)CC[C@]4(C)CC[C@@](C)(C(=O)O)CC4[C@]3(C)CC[C@]12C (stereo partly specified) the results were TDP1 block 13%[56.1 µM] and Sfp PPTase inh -9%.
Screening O=C(N/N=C/c1c(O)n(C2CCCCC2)c(=S)[nH]c1=O)c1ccccc1O returned HP1b binding inh 45%, BAZ2B inh 79µM*, G9a inh 75%[59 µM], JMJD2A Tudor 7%, TDP1 block 4% and Sfp PPTase inh -13%.
`O=C(Cc1ccccc1)Oc1coc(CSc2ncccn2)cc1=O` gave HP1b binding inh 18%, G9a inh -7%, JMJD2A Tudor 14µM*, TDP1 block -2% and Sfp PPTase inh 1%.
For CC[C@H]1CN2CC[C@@H]1C[C@H]2[C@@H](O)c1ccnc2ccc(OC)cc12 the results were G9a inh 6%[21.5 µM], TDP1 block 7%[56.1 µM] and Sfp PPTase inh 22%.
CCCCCc1nc2c(c(=O)c3ccccc3n2C)c(=O)n1C1CCCCCC1 was read as HP1b binding inh 1%, BAZ2B inh -24%, G9a inh -4%, JMJD2A Tudor -27%, TDP1 block 3% and Sfp PPTase inh 40µM*.

Compound activity (PubChem)
